# Assay results from PubChem BioAssay (EPA / NIEHS).
# Several values for one entry are separate records, joined by “and”; a condition that tells them apart may be missing. Equal entries are not always repeated. Some compounds were tested as several samples or in several runs, with calls that do not always agree. Activity calls are given as the source filed them. How the source made its calls: active means hit-call score of the fitted dose curve at least 0.9, where 1 is the maximum; inactive means score below 0.9.
# Read-out: CD40, CD40 (gene 958)
# Test: BSK_IMphg_CD40: BioMAP Diversity Plus: IMphg Assay for CD40 Biomarker Activity (AID 2284288)
# Conditions: primary human endothelial cells with macrophages
# Description: BSK_IMphg is a cell-based, multiplexed-readout assay that uses venular endothelial cells and macrophages, a human vascular primary cell, with measurements taken at 24 hours after chemical dosing in a microplate: 96-well plate.BSK_IMphg_CD40 is an assay component measured in the BSK_IMphg assay. It measures CD40 antibody related to regulation of gene expression using ELISA technology.Data from the assay component BSK_IMphg_CD40 was analyzed at the endpoint, BSK_IMphg_CD40, in the positive analysis fitting direction relative to DMSO as the negative control and baseline of activity. Using a type of binding reporter, gain or loss-of-signal activity can be used to understand protein changes. To generalize the intended target to other relatable targets, this assay endpoint is annotated to the 'cytokine' intended target family, where the subfamily is 'inflammatory factor'.
# The levels of cell surface (or secreted, indicated by the prefix "s") biomarker endpoints were measured by ELISA. Overt cytotoxicity to cells in confluent adherent cultures (all systems other than the BT system) was assessed by measuring total protein levels using sulforhodamine B (SRB) staining in parallel cultures at the time of biomarker measurements, indicated as SRB endpoints. For proliferation assays for adherent cell types, individual cell types are cultured at sub-confluence and relative cell numbers quantified by SRB staining at time points optimized for each system (48 h: 3C and CASM3C systems; 72 h: BT and HDF3CGF systems; 96 h: SAg system). SRB was performed by staining cells with 0.1% SRB after fixation with 10% TCA and reading wells at 560 nm.Viability and proliferation of PBMC (T cells) was quantified by Alamar Blue reduction for the SAg and BT systems. For PBMC viability (referred to as PBMC Cytotoxicity within the assay endpoint names), cells were plated (75,000/well in a 96-well plate) and then chemical samples added for 1 h before addition of activators, SEB and TSST-1 (20 ng/mL final concentration each). Cells were incubated for 90 h. Then, Alamar Blue (20 uL/well) (Invitrogen, Cat DAL1100) was added for 6 h, and the plates were read with a fluorescence microplate reader at 546/580 nm (excitation/emission). For PBMC proliferation, cells were plated and activated as above but incubated for only 16 h prior to addition of Alamar Blue. Plates were read after 6 h.
SMILES,outcome,AC50
O=C(O)C(F)(F)OC(F)(F)C(F)(F)OC(F)(F)C(=O)O,inactive,–
OCC(F)(F)OC(F)(F)C(F)(F)OC(F)(F)C(F)(F)OC(F)(F)CO,inactive,30 µM (active)
FC(F)(F)C(F)(C(F)(F)F)C(F)(F)C(F)(F)CC1CO1 (stereo unspecified),inactive,–
O=C(O)C=CC(F)(C(F)(F)F)C(F)(F)F,inactive,–
NC(=O)C(F)(F)C(F)(F)F,inactive,–
OCC(F)(F)OC(F)(F)C(F)(F)OC(F)(F)C(F)(F)OC(F)(F)F,–,7.58 µM (active) and 49.2 µM (active)
CC(O)C(F)(F)C(F)(F)F (stereo unspecified),inactive,2.17 µM (active)
O=S(=O)(F)C(F)(F)C(F)(F)C(F)(F)C(F)(F)C(F)(F)C(F)(F)C(F)(F)C(F)(F)F,inactive,–
C=CC(=O)OCC(F)(F)C(F)F,–,21.6 µM (active) and 23.6 µM (active)
COC(=O)C(F)(F)C(F)(F)OC(F)(C(F)(F)F)C(F)(F)OC(F)=C(F)F (stereo unspecified),inactive,–
O=C(O)C(F)(OC(F)(F)C(F)(F)C(F)(F)F)C(F)(F)F (stereo unspecified),inactive,–
OCC(F)(F)OC(F)(F)C(F)(F)OC(F)(F)CO,inactive,–
O=C(O)C(F)(F)OC(F)(F)C(F)(F)OC(F)(F)F,inactive,–
O=C(O)C(F)(F)C(F)(F)C(=O)O,inactive,–
